In PubChem BioAssay AID1508600 (Functional Genomics Laboratory (NCATS/FGL), 2020) one finds z-score data, which are given here for 30 sequences.

In all, about 53,000 sequences went through this assay and about 3,700 (7%) were called active.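 How the source made its calls: active means gene knockdowns whose robust z-score for IL-1 alpha signal is at least 2 or at most -2, so actives lie on both sides; inactive means the rest.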 Shown is part of a subset that was picked to be rich in actives.

The nature of this experiment: Components of the Cytosolic LPS Sensing Pathway: Gene Identification via Genome-wide siRNA Screen.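 Further: robust z of the log signal after scaling to non-targeting control siRNA wells of the plate.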 Conditions: RAW264.7 macrophages, IL-1a HTRF, actives lie on both sides, screened at 100 nM (by protocol), cells primed 5 h with Pam3CSK4 first. Put shortly: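 Read-out: IL-1a HTRF on supernatant, divided by plate negative-control median ×100, log-transformed and converted to robust z-score. Cells were RAW264.7 given 100 nM siRNA, Pam3CSK4-primed 5 hours, then LipidA-transfected 24 hour.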
A general note: Time-resolved FRET reads energy transfer from a long-lived donor to a nearby acceptor.
Turning to CCCUCAAUGCUGGAAAACCTT against Nol4, the z-score is -1.43 (inactive).
As to GGUGUUUGAGUCAACAGACTT against Oard1, the z-score is -2.1 (active).
In the case of GGCUCUUGUCACAUGAUCATT against Jagn1 it was -1.77 (inactive).
As to GGGAAUGGAGGUCCAGAUUTT against Spatc1l, the z-score is -2.33 (active).
The value for GCAGCUUGAGUUCUCGAAUTT against BC049715 was 0.971 (inactive).
Consider GACGCAAGCAGCAUUUUAUTT against R3hdm4, for which the z-score is -0.207 (inactive).
As for GCAGUGAACCGUAUUGGACTT against Ncam1, the z-score was 0.406 (inactive).
In the case of GGUGAUGAAAUUUAUUGAGTT against Gpn1 it was -0.127 (inactive); in that of GGAGAUUGUUAUGCAAAAATT against Dnah5, 0.178 (inactive).
In the case of GGAAUUGUAGAAAGUGUUGTT against Adh4 it was 1.66 (inactive).
The value for GGCCAGUUCUAUGUCAUGATT against Usf2 was -2.05 (active).
GGUCACCCUGUUUAGGCCUTT against Fgd3: the z-score is 0.571 (inactive).
In the case of GUAAAAUGUUCACUAAAGCTT against Olfr1248 it was -1.14 (inactive); in that of GGGUGAGAUAAUUGAAAAGTT against Slc12a6, 0.607 (inactive).
The value for GCAGCUCUGCGGAAGCUUUTT against Olfr1350 was -0.505 (inactive); that for CCAUAUCGAGUACCUCCAATT against Rtn4rl1 was -0.522 (inactive).
In the case of GGGACCAGAACAAAGUGGUTT against Olfr487, the z-score was 0.474 (inactive).
The value for CGGGACUAUUAUUACUCCATT against Ap2m1 was -1.22 (inactive); that for CCUUUAACUUUCUCCUACCTT against Nfkbid was 3.45 (active).
The value for GGUCUGAAGAAGAUUCUGGTT against Unc45a was 0.33 (inactive); that for GGCUGUGGUGAAGACUUUCTT against Cd81 was -1.06 (inactive).
The value for GGAUUUAUUUGCCAACACUTT against Actbl2 was -2.28 (active); that for GGGAUCAAUGCUUAAUACATT against Zfp2 was 1.1 (inactive).
Consider GGACAAGAAAAAGUCCAGATT against Dhx38, for which the z-score is -1.17 (inactive).
In the case of GCUAUUCUGAUGCGUGGAGTT against Coq2 it was -1.24 (inactive); in that of GCCCACUCACACCUAUUCUTT against Olfr1388, 0.406 (inactive); in that of GGAUCUGGUACCCACCCAATT against Jak2, -1.63 (inactive).
In the case of GCUUUAGUACAGGCCUCUATT against Tent4a it was 0.444 (inactive); in that of GGAAGGACAACACUGCACCTT against Cd40, 2.44 (active); in that of GCAGGCUCUGCAUGAAGCATT against Alpl, -0.213 (inactive).
